Source: PubChem BioAssay AID485314 (National Center for Advancing Translational Sciences (NCATS), 2010)
Screen size: about 340,000 compounds; about 4,500 (1.3%) were called active. Another 5% or so got no clear call; they are omitted. Calls come from the whole dose curve; as a rule, active = well fitted inhibition curve with a large enough effect; inconclusive = small, poorly fitted or top-dose-only effect, or another doubt; inactive = no such curve, though single readings can be large or run the other way. What follows is part of a selection rich in actives, with near analogues and random picks from the rest.

These compounds were tested against DNA polymerase beta (Homo sapiens) (UniProt P06746) (assay: qHTS Assay for Inhibitors of DNA Polymerase Beta). Conditions: Pol beta primer extension/strand displacement, fluorescence kinetic; series mostly up to 114 µM; activity change, negative = inhibition: at the top concentration.
Procedure, shortened: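 Preincubation: enzyme (10 nM) with compound, 15 min, RT. Reaction: substrate added to 50 nM final. Reads: 0 and 10 min. Analysis: normalized, Hill fit.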
% is set by controls: 0 for no effect and ±100 for the full control effect; potency is the fitted concentration of half-maximal effect.

Activity change, negative = inhibition, inactive:
CCOC(=O)C1=C(CC)Nc2ccccc2N=C1N 9.29%
Cc1ccc(Nc2ccc3cc(S(=O)(=O)N4CCCCC4)ccc3n2)cc1F 16.8%
Cc1nn(-c2ccc(N3CCCCC3)nn2)c(C)c1CCC(=O)NCc1ccc(F)cc1 -15.3%
Nc1ccc(-c2sc(N)nc2-c2ccccc2)cc1 23.9%
O=C(CCCCCN1C(=O)c2cccc3cccc(c23)C1=O)NCc1ccco1 4.7%
COc1ccc(C2Sc3ccccc3NC3=C2C(=O)c2ccccc23)c(OC)c1OC (configuration not stated) -10.1%
COc1ccc(-c2c3c(=O)n(C)c(=O)n(C)c3c3c(C)nc4ccccc4n23)cc1 -27.7%
CCOC(=O)c1ccc(N2C(=O)c3n[nH]c(-c4ccco4)c3C2c2ccc(O)cc2)cc1 (configuration not stated) 22.2%
Cn1nc(-c2ccccc2)c(-c2ccccc2)c(C(=O)Nc2ccc(S(N)(=O)=O)cc2)c1=O -0.58%
CCc1cc2c(-c3ccccc3)cc(=O)oc2c2c1OCN(Cc1ccc(C)cc1)C2 -8.79%
CN(Cc1ccccc1)c1ncnc2onc(-c3ccc(F)cc3)c12 -27%
Cc1cccc(NC(c2cccc(F)c2)c2ccc3ccc(C)nc3c2O)n1 (configuration not stated) -16.3%
COc1ccc(N2CCN(C(=O)COc3ccc4c(C)cc(=O)oc4c3)CC2)cc1 0.172%
COc1ccccc1CNc1ccc(-c2nc(-c3ccccc3C)no2)cc1[N+](=O)[O-] 4.87%
CCOc1cc(-c2nnc(SCC(=O)NC3CCCCC3)nc2-c2ccc(OC)c(OCC)c2)ccc1OC 2.16%
COc1cccc(NC(=O)c2ccc3nc(CCc4ccccc4)oc3c2)c1 -29.7%
Cc1cccc(N2CCN(S(=O)(=O)c3ccc(-c4cc(C)no4)s3)CC2C)c1 (configuration not stated) 0.87%
Cc1ccc(-c2nnc(Nc3cccc(Br)c3)c3ccccc23)cc1S(=O)(=O)NCC1CCCO1 (configuration not stated) 21.3%
Cc1cc2c(cc3c(SCc4cccc(Cl)c4)nnc(C)n32)o1 2.13%

Potency, active:
O=C1CCCC(O)=C1N=Nc1ccc2ncsc2c1 35.5 µM
COC(=O)COc1ccc2c(c1C)O/C(=C\c1ccco1)C2=O 50.1 µM
Cc1ccccc1NC(=O)CN1C(=O)N/C(=C\c2cccn2-c2cccc(C(=O)O)c2)C1=O 2.24 µM
Cc1cc(=O)n2[nH]c(-c3sccc3-n3c(C)ccc3C)cc2n1 44.7 µM
O=C(O)CCC(=O)N(Cc1cccs1)Cc1cccs1 44.7 µM
COc1ccc(Cl)cc1NC(=O)CCS(=O)(=O)c1ccc(Br)cc1 3.16 µM
COc1ccc(/C=C2\SC(=S)N(CCC(=O)Nc3cccc(C(=O)O)c3)C2=O)cc1OC 70.8 µM
C1=C(N2CCOCC2)/C(=C/c2nc3ccccc3[nH]2)CC1 20 µM
